This note sets out measurements from ChEMBL document CHEMBL3988442, “University of Dundee, Small-Polar-MMV Screening Library” (2021).

Molecules are shown by their SMILES. For some assays here: Results with a measured potency or affinity are listed apart.

What all share (set-up): scale not given: direction of the effect not stated beside the values
In assay [1] the target is Protein translocase subunit SecA (Escherichia coli (strain K12)) (UniProt P10408). The experiment in a line: Assay to Identify E. coli SecA ATPase Inhibitors. The format is functional. The note with it: 30 µM.
Protein translocase subunit SecA (Escherichia coli (strain K12)), sequence (P10408 whole entry): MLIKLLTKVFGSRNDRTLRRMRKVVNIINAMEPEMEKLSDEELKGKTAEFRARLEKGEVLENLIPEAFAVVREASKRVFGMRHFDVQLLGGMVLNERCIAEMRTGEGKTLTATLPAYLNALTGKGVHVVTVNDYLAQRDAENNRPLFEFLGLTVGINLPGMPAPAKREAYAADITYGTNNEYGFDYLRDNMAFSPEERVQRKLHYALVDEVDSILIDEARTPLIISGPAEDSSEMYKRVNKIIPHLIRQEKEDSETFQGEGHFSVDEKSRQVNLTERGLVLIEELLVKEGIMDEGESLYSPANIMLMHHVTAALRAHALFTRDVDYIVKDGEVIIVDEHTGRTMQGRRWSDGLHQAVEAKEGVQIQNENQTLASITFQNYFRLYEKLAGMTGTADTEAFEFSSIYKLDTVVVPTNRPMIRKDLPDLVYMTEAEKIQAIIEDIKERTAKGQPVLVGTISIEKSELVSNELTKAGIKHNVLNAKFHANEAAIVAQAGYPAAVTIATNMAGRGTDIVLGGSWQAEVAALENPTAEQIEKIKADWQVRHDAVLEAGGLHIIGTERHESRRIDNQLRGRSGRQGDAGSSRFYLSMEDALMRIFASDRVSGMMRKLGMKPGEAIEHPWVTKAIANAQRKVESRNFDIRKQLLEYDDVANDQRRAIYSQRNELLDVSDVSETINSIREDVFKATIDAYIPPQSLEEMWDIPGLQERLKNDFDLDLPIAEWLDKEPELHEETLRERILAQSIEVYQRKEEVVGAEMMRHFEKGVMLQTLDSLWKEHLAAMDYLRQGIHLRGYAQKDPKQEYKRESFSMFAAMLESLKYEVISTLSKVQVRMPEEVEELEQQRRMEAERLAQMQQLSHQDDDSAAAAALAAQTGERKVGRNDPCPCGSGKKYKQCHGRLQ
In assay [2] the target is T1, Ubiquitin-activating enzyme e1, putative (Leishmania donovani (strain BPK282A1)) (UniProt E9BSI1).
T1 sequence (whole entry): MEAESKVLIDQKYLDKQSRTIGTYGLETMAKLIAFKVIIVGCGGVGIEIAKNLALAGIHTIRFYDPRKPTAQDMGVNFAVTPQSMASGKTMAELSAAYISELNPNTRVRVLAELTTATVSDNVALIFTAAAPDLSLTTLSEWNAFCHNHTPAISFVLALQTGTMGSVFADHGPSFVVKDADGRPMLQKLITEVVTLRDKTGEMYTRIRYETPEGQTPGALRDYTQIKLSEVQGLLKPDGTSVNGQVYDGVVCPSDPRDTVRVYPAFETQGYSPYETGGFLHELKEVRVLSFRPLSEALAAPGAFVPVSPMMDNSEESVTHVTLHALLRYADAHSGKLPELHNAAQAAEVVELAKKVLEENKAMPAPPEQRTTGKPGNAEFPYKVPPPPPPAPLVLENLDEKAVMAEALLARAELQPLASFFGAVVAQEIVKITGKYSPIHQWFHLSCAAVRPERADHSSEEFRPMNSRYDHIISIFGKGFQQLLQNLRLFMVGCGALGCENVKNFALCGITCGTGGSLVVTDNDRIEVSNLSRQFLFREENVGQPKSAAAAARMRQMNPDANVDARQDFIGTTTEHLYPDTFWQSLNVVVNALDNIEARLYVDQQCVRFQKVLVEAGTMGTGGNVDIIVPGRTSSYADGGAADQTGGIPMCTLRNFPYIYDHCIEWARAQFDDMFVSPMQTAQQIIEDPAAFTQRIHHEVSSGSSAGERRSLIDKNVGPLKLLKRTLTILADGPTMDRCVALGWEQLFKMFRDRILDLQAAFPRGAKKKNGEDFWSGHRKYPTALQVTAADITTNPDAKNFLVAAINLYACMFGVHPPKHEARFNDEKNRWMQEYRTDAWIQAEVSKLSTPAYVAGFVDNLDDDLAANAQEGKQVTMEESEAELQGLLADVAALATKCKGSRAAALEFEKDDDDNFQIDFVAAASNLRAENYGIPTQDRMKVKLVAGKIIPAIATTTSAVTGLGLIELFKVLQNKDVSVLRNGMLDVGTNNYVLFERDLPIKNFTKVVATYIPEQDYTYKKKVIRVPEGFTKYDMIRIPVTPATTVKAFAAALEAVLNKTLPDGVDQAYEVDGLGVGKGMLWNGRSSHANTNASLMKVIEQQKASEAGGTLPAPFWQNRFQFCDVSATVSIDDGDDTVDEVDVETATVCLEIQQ
As to the kind of experiment: Leishmania donovani Ubiquitin Activating Enzyme (LdE1). The format is functional. The note with it: 30 µM.

Assay [3] concerns the target Sialic acid-binding Ig-like lectin 9 (Homo sapiens) (UniProt Q9Y336). The experiment in a line: Hs-Siglec9 ALPHAscreen SOP 20170721. The settings on record: 10 µM.
The test system of the next assay is Trypanosoma cruzi. As to the kind of experiment: Trypanosoma cruzi phosphomannomutase and mannose-1-phosphate guanylyltransferase assay. The format is functional. The note with it: 10 µM.
The target in assay [4] is T2, Arginase-2, mitochondrial (Homo sapiens) (UniProt P78540).
T2 sequence (whole entry): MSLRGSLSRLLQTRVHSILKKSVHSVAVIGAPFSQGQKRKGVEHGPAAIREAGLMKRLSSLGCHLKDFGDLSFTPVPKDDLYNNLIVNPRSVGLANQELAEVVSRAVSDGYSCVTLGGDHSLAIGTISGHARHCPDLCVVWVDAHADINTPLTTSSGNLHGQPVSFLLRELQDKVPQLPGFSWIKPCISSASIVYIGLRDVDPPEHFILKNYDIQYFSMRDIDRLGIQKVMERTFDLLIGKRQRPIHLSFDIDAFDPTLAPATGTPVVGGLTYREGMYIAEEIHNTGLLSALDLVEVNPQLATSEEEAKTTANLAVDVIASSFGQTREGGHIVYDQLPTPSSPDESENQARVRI
As to the kind of experiment: in vitro enzyme assay to detect the production of urea directly proportional to the activity of Arginase II. Note: in the data most compounds retested in dose-response had high values. The format is functional. The note with it: 33.3 µM.

The target of assay [5] is T3, Proteasome subunit beta (Trypanosoma cruzi) (UniProt O96673).
T3 sequence (whole entry): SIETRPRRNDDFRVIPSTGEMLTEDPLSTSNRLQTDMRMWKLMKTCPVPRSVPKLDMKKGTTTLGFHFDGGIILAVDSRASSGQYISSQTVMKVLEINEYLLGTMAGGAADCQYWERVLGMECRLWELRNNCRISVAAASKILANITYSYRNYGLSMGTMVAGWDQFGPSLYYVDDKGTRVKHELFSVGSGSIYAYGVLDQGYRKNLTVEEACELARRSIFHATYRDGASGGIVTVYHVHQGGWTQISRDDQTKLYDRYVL
The experiment in a line: Trypanosoma cruzi proteasome chymotrypsin-like activity (TcProtChymo) assay. Note: in the data most compounds retested in dose-response had high values. The note with it: 9.37 µM. The assay is classed as functional.

The next assay is filed under the species Homo sapiens. The experiment in a line: To identify inhibition of the IFN signalling (Jak-Stat) pathway via expression of an eGFP reporter gene under the control of an IFN-stimulated response element (ISRE) containing MxA promoter. The note with it: 30 µM. The format is functional. (In a reporter assay the amount or activity of a reporter protein is the signal.)

For assay [6], the target named is T4, Tyrosyl-tRNA synthetase, putative (Trypanosoma cruzi (strain CL Brener)) (UniProt Q4DSP6).
T4 sequence (whole entry): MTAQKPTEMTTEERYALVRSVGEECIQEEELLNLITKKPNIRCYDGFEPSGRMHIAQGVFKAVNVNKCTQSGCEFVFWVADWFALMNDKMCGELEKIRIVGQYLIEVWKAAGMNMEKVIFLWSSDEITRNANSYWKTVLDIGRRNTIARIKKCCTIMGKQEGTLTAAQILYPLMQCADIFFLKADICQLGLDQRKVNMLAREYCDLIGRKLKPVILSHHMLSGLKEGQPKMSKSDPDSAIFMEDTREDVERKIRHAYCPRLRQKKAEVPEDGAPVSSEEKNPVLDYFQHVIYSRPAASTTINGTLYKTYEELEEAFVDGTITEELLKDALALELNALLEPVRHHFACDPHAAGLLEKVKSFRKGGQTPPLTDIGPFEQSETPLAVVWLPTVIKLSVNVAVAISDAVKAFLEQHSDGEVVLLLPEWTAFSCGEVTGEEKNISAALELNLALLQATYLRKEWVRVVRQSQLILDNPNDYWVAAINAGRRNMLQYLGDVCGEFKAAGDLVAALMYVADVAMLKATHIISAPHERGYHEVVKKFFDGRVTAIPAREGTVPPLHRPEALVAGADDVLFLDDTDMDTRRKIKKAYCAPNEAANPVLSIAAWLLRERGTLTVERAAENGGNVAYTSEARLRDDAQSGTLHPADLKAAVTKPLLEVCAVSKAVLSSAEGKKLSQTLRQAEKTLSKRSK
The experiment in a line: Trypanosoma cruzi tyrosyl tRNA synthetase (TcYRS) _High Tyrosine SOP. Note: in the data most compounds retested in dose-response had high values. The assay is classed as functional. The settings on record: 30 µM.

Assay [7] has as its target T4, Tyrosyl-tRNA synthetase, putative (Trypanosoma cruzi (strain CL Brener)). The experiment in a line: Trypanosoma cruzi tyrosyl tRNA synthetase (TcYRS) SOP. The format is functional. The settings on record: 30 µM.
In assay [8] the target is Chromo domain-containing protein 1 (Saccharomyces cerevisiae (strain ATCC 204508 / S288c) (Baker's yeast)) (UniProt P32657). As to the kind of experiment: ScCHD-1 Enzyme Inhibition Assay. Note: in the data most compounds retested in dose-response had high values. The assay is classed as functional. The note with it: 30 µM.
Chromo domain-containing protein 1 (Saccharomyces cerevisiae (strain ATCC 204508 / S288c) (Baker's yeast)), sequence (P32657 whole entry, the tested form may be a part): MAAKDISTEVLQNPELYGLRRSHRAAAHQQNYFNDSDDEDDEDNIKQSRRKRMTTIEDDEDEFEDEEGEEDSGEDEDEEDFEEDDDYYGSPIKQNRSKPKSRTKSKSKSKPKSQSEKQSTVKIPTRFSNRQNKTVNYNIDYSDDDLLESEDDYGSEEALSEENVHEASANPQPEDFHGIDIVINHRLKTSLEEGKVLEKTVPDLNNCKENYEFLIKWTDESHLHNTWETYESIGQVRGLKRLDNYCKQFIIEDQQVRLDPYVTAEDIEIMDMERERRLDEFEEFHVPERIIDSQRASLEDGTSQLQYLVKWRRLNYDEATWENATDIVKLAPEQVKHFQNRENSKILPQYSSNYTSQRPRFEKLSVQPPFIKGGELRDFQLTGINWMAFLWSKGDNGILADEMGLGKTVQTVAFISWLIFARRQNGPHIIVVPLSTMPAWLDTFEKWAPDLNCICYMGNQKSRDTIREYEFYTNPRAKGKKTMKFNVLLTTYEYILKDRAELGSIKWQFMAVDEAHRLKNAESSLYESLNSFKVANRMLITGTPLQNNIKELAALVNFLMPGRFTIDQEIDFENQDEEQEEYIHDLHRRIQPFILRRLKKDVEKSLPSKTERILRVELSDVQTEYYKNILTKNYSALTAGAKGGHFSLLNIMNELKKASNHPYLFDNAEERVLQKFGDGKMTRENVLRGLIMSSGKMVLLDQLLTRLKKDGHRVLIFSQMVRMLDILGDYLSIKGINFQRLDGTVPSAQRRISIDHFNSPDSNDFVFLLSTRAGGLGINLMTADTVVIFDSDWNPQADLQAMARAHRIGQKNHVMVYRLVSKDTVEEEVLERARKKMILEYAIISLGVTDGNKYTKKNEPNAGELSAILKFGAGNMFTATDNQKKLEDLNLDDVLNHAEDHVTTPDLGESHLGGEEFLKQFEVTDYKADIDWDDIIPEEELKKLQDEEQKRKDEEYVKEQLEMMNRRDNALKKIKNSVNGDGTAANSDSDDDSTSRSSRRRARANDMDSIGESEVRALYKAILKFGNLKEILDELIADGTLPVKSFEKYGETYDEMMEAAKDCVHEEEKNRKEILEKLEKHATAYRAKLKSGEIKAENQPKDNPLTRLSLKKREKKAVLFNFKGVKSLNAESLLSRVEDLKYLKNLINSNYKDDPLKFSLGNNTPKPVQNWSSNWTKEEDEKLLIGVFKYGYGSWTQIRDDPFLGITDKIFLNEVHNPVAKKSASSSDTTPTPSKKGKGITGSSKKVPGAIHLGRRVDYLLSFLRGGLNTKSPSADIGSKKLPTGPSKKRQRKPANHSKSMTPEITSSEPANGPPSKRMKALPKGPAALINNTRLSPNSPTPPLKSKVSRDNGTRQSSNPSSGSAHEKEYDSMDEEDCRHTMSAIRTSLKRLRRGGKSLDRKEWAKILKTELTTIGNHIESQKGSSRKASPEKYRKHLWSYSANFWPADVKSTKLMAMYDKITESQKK

Sialic acid-binding Ig-like lectin 9 (Homo sapiens), sequence (Q9Y336 whole entry): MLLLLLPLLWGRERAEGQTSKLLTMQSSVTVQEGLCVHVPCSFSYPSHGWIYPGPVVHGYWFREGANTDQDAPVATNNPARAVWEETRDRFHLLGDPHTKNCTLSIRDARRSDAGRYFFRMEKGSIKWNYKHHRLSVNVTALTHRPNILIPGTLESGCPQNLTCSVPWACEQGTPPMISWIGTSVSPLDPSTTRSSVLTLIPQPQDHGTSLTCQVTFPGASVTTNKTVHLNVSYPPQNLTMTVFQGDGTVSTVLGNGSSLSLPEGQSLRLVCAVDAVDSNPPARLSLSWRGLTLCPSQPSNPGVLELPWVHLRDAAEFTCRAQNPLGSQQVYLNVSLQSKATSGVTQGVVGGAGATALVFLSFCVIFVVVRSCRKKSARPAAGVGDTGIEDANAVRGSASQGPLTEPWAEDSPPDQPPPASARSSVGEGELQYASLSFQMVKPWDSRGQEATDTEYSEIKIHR

For `Cc1ccc(N2CCCN(C(=O)c3c(C)oc(C)c3C)CC2)nn1`, the Percent Effect in assay [1] was -6.08%; in assay [2], 18.7%; in assay [3] it was 5.84%; in the assay on Trypanosoma cruzi it was 2.61%; in [4], -0.887%; in [5], 9.92%. The Percent Effect is 4.96% in the assay listed under Homo sapiens, 4.74% in [6], 15.4% in [7] and -6.9% in assay [8].

Take `CCNc1nc2c(s1)C(=O)CN(C(=O)NCCc1ccccc1)C2`: the Percent Effect is -3.42% in [1]; 5.33% in assay [2]; -0.604% in assay [3]; -6.43% with Trypanosoma cruzi; 3.99% in [4]; -1.95% in [5]. In addition, the Percent Effect in the assay listed under Homo sapiens amounted to 9.15%; in assay [6], 1.58%; in [7], 2.56%; in assay [8], 2.08%.

With `Cc1noc(C(C)C)c1C(=O)NCCCOC(C)C`, the Percent Effect is 0.204% in assay [1]; 2.6% in assay [2]; 15.3% in [3]; 0.373% in the assay with Trypanosoma cruzi; -2.25% in [4]; 6.67% in assay [5]. The Percent Effect in the assay listed under Homo sapiens is -3.84%; in assay [6], 0.98%; in assay [7] it was 9.41%; in assay [8], -6.89%.

Consider `Cc1ccc(CCN2CCC(N(C)Cc3noc(C4CC4)n3)C2)cc1` (stereo not given), for which the Percent Effect was -0.729% in assay [1]; 10.3% in assay [2]; -7.58% in assay [3]; 0.0939% in the assay with Trypanosoma cruzi; 3.69% in [4]; 11.7% in [5]. The Percent Effect is -3.17% in the assay listed under Homo sapiens, 5.26% in assay [6], 8.43% in [7] and -4.27% in assay [8].

Consider `CCN(CC)C1CCN(C(=O)NCc2nncn2CC)CC1`, for which the Percent Effect in assay [1] was -3.6%; in assay [2], 13.3%; in [3], -2.94%; with Trypanosoma cruzi, 3.41%; in assay [4], 3.55%; in assay [5], 12%. Moreover, the Percent Effect is 21.2% in the assay filed under Homo sapiens, 0.526% in [6], 7.69% in assay [7] and -11.2% in assay [8].

With `CS(=O)(=O)c1ccccc1C(=O)NCCCN1CCc2ccccc2C1`, the Percent Effect in assay [1] is -5.27%; in assay [2], 18.7%; in assay [3] it was 2.07%; in the assay with Trypanosoma cruzi it was 7.03%; in assay [4] it was -0.887%; in assay [5], 17.1%. The Percent Effect was -1.14% in the assay listed under Homo sapiens, 3.68% in assay [6], 15.4% in [7] and -11.6% in assay [8].

Turning to `CCNC(=O)c1ccc(CNCc2c(C)nn(C)c2N(C)C)cc1`, the Percent Effect in assay [1] was -4.63%; in assay [2] it was 21.3%; in assay [3], 1.18%; in the assay with Trypanosoma cruzi, 5.62%; in [4] it was -0.444%; in assay [5] it was 22.3%. The Percent Effect in the assay listed under Homo sapiens is 2.98%; in [6], 4.74%; in assay [7], 12.8%; in [8], -11.6%.

With `CCc1cc(C(=O)N2CCC(Nc3ccc(C)nn3)CC2)sc1C`, the Percent Effect is -4.07% in assay [1]; 10.7% in [2]; -0.268% in assay [3]; 3.61% with Trypanosoma cruzi; -4.88% in [4]; 2.8% in assay [5]. Also, the Percent Effect is 4.58% in the assay listed under Homo sapiens, 5.79% in assay [6], 7.69% in [7] and -9.15% in assay [8].

With `COc1ccc(CNCc2ccnc(N3CCOCC3)c2)cc1OC`, the Percent Effect in assay [1] is -2.27%; in [2], 33.3%; in assay [3], -6.8%; in the assay with Trypanosoma cruzi it was 5.16%; in [4] it was -8.61%; in [5], 10.7%. Further, the Percent Effect in the assay filed under Homo sapiens was 11.3%; in assay [6] it was 6.22%; in assay [7] it was 20.5%; in assay [8] it was -7.91%.

With `CN(C)CC1CN(Cc2ccsc2)Cc2nccn2C1` (stereo not given), the Percent Effect in [1] was -3.4%; in assay [2], 6.49%; in assay [3], -4.24%; in the assay on Trypanosoma cruzi it was -1.85%; in [4], 3.24%; in [5], 18.4%. The Percent Effect in the assay listed under Homo sapiens is -9.26%; in [6], 8.95%; in assay [7], 12.8%; in assay [8] it was 6.09%.

`CN1CCCN(c2nccc(-c3c[nH]nc3C3CCCCC3)n2)CC1`: the Percent Effect is 2.25% in assay [1]; 8% in assay [2]; -4.76% in assay [3]; -6.22% in the assay on Trypanosoma cruzi; 1.33% in assay [4]; 24% in assay [5]. Moreover, the Percent Effect in the assay listed under Homo sapiens was 23%; in assay [6], 0.526%; in assay [7], 2.56%; in assay [8], -14.2%.

Turning to `Cn1ccc(C(=O)NCc2ccc(N3CCCC3)nc2)cc1=O`, the Percent Effect was -3.18% in [1]; 8% in assay [2]; 10.6% in [3]; 1% with Trypanosoma cruzi; 0% in assay [4]; 5.85% in assay [5]. In addition, the Percent Effect in the assay listed under Homo sapiens is 21.7%; in assay [6] it was 3.68%; in [7], 5.13%; in assay [8] it was -7.64%.

`CC(O)CNC(=O)NCc1cccnc1OC1CCCC1` (stereo not given): the Percent Effect is -1.77% in [1]; 13.3% in [2]; -3.55% in [3]; -3.21% with Trypanosoma cruzi; 7.54% in [4]; 2.63% in assay [5]. The Percent Effect is 10.2% in the assay filed under Homo sapiens, 6.84% in [6], 2.56% in [7] and -11.2% in assay [8].

Take `c1cnn(CC2CCCCN2Cc2cn3ccsc3n2)c1` (stereo not given): the Percent Effect in assay [1] is -2.05%; in assay [2], 10.3%; in assay [3] it was 13.3%; with Trypanosoma cruzi it was 9.67%; in assay [4] it was 0%; in assay [5], 9.98%. In addition, the Percent Effect is 15.8% in the assay filed under Homo sapiens, 10.1% in assay [6], 18.1% in assay [7] and -1.18% in [8].
